High-throughput results: PubChem BioAssay, Sanford-Burnham Center for Chemical Genomics
Rows were chosen to be rich in hits. Some 2.6% of all compounds tested hit in one or more screens of this group.
PABP1 MLLE inh: blocks PAM2 peptide binding to the PABP1 MLLE domain; GST-MLLE / FITC-PAM2 fluorescence polarization; 360,000 tested, 0.36% active; P11940; AID 588489; inhibition, % at 20 µM; in the data active = inhibition above about 35%, passing the limit was not always enough;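 also: plate controls were DMSO wells with GST-MLLE for no effect and wells lacking GST-MLLE protein for full effect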
Target sequence (P11940 whole entry, looked up, the tested form may be a part): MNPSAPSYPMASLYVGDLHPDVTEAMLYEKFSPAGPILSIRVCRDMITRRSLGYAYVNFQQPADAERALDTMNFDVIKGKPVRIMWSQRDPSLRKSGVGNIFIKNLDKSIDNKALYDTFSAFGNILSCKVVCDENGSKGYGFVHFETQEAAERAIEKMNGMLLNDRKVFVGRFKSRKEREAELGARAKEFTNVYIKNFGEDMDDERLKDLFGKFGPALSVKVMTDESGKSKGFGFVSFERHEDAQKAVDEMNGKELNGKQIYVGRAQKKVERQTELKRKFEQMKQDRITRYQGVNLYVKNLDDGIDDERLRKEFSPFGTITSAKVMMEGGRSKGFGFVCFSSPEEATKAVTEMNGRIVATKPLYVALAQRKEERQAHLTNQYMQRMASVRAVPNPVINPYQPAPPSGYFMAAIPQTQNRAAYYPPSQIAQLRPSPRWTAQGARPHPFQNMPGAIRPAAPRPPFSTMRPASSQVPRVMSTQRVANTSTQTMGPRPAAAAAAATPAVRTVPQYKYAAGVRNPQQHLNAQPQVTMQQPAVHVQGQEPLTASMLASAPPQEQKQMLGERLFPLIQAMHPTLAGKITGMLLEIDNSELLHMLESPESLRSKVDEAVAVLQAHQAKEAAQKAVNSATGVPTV
A3G deaminase: inhibitors of human APOBEC3G DNA deaminase. Q9HC16. recombinant A3G, ssDNA deamination FAM/TAMRA fluorescence. inhibition, % at 20 µM. 330,000 tested, 0.28% active;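 active = inhibition of at least 40% at 20 µM, with no more than 30% in the related APOBEC3A deaminase screen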;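 also: plate controls were DMSO wells with A3G for no effect and wells lacking A3G enzyme for full effect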
eIF4H FP inh: inhibitors of RNA binding by human eIF4H; inhibition, % at 35 µM; AID 2012; Q15056; eIF4H fluorescence polarization binding assay; 290,000 tested, 0.94% active;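 also: calls also rest on retests at 20 µM and on dose response follow-up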
PHOSPHO1 inh: inhibitors of human PHOSPHO1 phosphatase; Q8TCT1; recombinant PHOSPHO1, absorbance phosphatase assay; inhibition, % at 13.3 µM; 290,000 tested, 1.1% active; AID 1565; in the data active = inhibition above about 60%
APOBEC3A inh: blocks human APOBEC3A ssDNA deamination. P31941. recombinant A3A, FAM/TAMRA ssDNA deamination fluorescence. inhibition, % at 20 µM. 330,000 tested, 0.41% active. AID 493011;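 active = at least 40% inhibition at 20 µM here, with at most 30% in a related deaminase screen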;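 also: plate controls were A3A with DMSO for no effect and wells lacking A3A enzyme for full effect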
PABP FP inh: PABP-poly(A) binding inhibition; P11940; PABP-poly(A) RNA binding, fluorescence polarization; calls only at 35 µM; 290,000 tested, 1% active; AID 2014;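 also: calls also rest on retests at 20 µM and on dose response follow-up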
Numbers without * were called inactive. Unless noted, no rule for the calls is given here.

How did Cc1nonc1OCCNCc1c(C(=O)N2CCCCCCC2)nc2ccc(Cl)cn12 do in these assays?
PABP1 MLLE inh: 0.2; A3G deaminase: -12.7; eIF4H FP inh: 19.2; PHOSPHO1 inh: 58.4; APOBEC3A inh: 0.0; PABP FP inh: inactive

What do the screens show for `Cc1ccc(C(C)NC(=S)NC2CCCCC2)c(C)c1` (stereo unspecified)?
PABP1 MLLE inh: -48.8; A3G deaminase: -4.2; eIF4H FP inh: 1.0; PHOSPHO1 inh: 22.6; APOBEC3A inh: -8.3; PABP FP inh: inactive

Results for CC[n+]1c(/C=C2\C=C(C)CC(C)C2)sc2ccccc21 (stereo unspecified) ?
PABP1 MLLE inh: -110.1; A3G deaminase: 28.4; eIF4H FP inh: -5.8; PHOSPHO1 inh: 102.3*; APOBEC3A inh: 9.9; PABP FP inh: inactive

Results for CC(C)CN1C(=O)NC(NS(=O)(=O)c2ccc(N)cc2)(C(F)(F)F)C1=O (stereo unspecified) ?
PABP1 MLLE inh: 24.2; A3G deaminase: -4.3; eIF4H FP inh: -4.3; PHOSPHO1 inh: -4.4; APOBEC3A inh: 2.8; PABP FP inh: inactive

What do the screens show for `Oc1ccc(/C=N/Nc2ccnc3cc(Cl)ccc23)c(O)c1O`?
PABP1 MLLE inh: -61.5; A3G deaminase: 18.2; eIF4H FP inh: 66.9*; PHOSPHO1 inh: 12.0; APOBEC3A inh: 10.1; PABP FP inh: inactive

Results for CCCCn1c(NC(=S)Nc2ccccc2)nc2ccccc21 ?
PABP1 MLLE inh: 39.6*; A3G deaminase: -6.6; eIF4H FP inh: 8.1; PHOSPHO1 inh: -4.0; APOBEC3A inh: -7.7; PABP FP inh: inactive

What do the screens show for `O=C(O)COn1c(-c2ccc(Cl)cc2)nc2ccc(Cl)cc21`?
PABP1 MLLE inh: -5.1; A3G deaminase: -6.0; eIF4H FP inh: -5.2; PHOSPHO1 inh: 24.9; APOBEC3A inh: -3.2; PABP FP inh: inactive

How did CCCn1c(N)c(N(CCOC)C(=O)c2cc(-c3ccco3)nc3ccccc23)c(=O)[nH]c1=O do in these assays?
PABP1 MLLE inh: 18.0; A3G deaminase: 6.2; eIF4H FP inh: 58.8*; PHOSPHO1 inh: 13.7; APOBEC3A inh: 10.6; PABP FP inh: inactive

What do the screens show for `COc1ccc2c(c1OC)C(=O)N1C2SC[C@H]1C(=O)NC1CCCC1` (stereo partly specified)?
PABP1 MLLE inh: 41.1*; A3G deaminase: 0.0; eIF4H FP inh: -10.8; PHOSPHO1 inh: 23.5; APOBEC3A inh: -2.3; PABP FP inh: inactive

Results for O=C(NNC(=O)c1cc2cc(Br)ccc2oc1=O)c1ccc(O)cc1O ?
PABP1 MLLE inh: -0.4; A3G deaminase: -7.9; eIF4H FP inh: 85.4*; PHOSPHO1 inh: -89.9; APOBEC3A inh: 0.7; PABP FP inh: active

What do the screens show for `CCCn1ncc(C(=O)NC2CCCN(Cc3ccc(Cl)cc3)C2)c1C` (stereo unspecified)?
PABP1 MLLE inh: -13.5; A3G deaminase: -4.3; eIF4H FP inh: -4.8; PHOSPHO1 inh: 39.9; APOBEC3A inh: -5.5; PABP FP inh: inactive

What do the screens show for `O=C(C[n+]1cccc2ccccc21)c1ccc(Cl)cc1`?
PABP1 MLLE inh: -0.7; A3G deaminase: -4.3; eIF4H FP inh: 71.3; PHOSPHO1 inh: 31.3; APOBEC3A inh: -2.7; PABP FP inh: active

Results for O=C(CCS(=O)(=O)c1ccc(Br)cc1)NCCC1=CCCCC1 ?
PABP1 MLLE inh: -0.3; A3G deaminase: 23.1; eIF4H FP inh: 64.4*; PHOSPHO1 inh: 22.6; APOBEC3A inh: 22.9; PABP FP inh: inactive

How did Cc1cc(C(F)(F)F)n2ncc(C(=O)O)c2n1 do in these assays?
PABP1 MLLE inh: 13.2; A3G deaminase: -5.6; eIF4H FP inh: -10.8; PHOSPHO1 inh: 6.7; APOBEC3A inh: -0.3; PABP FP inh: inactive

What do the screens show for `COc1cccc(CN2C(=O)c3cccc(N)c3C2=O)c1`?
PABP1 MLLE inh: 11.9; A3G deaminase: -0.6; eIF4H FP inh: 87.8*; PHOSPHO1 inh: -5.0; APOBEC3A inh: 1.1; PABP FP inh: active

What do the screens show for `CCOC(=O)C(C)Sc1nc2c(c(=O)[nH]c(=O)n2C)n1C/C=C(/C)Cl` (stereo unspecified)?
PABP1 MLLE inh: 16.0; A3G deaminase: 36.7; eIF4H FP inh: -1.2; PHOSPHO1 inh: 64.8*; APOBEC3A inh: 65.5; PABP FP inh: inactive

What do the screens show for `COc1cc(/C=C(\C#N)C(=O)NCC2CCCO2)ccc1O` (stereo unspecified)?
PABP1 MLLE inh: -18.9; A3G deaminase: -1.1; eIF4H FP inh: active; PHOSPHO1 inh: -22.0; APOBEC3A inh: -2.8; PABP FP inh: active
